Screening results deposited in PubChem BioAssay by National Center for Advancing Translational Sciences (NCATS).
Rab9 prom act: activators of Rab9 promoter; AID 485297; Huh7 Rab9 promoter-luciferase reporter, luminescence, 24 h; Potency, µM (series often up to 9.22 µM), inactives show at the highest dose activation, negative = inhibition, actives largely listed as activators; 320,000 compounds, 2.8% hits; further: % of control where 0% means no effect; nearly all actives have a fitted effect of over 60% in size
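Quantitative HTS format; Huh7 Rab9-luciferase reporter cells (1500/well) receive compound 2 h post-plating, incubate 24 h at 37 °C, then get luciferase reagent for 10 min before luminescence reading.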
ELG1 genotox: genotoxicity induction in ELG1-luciferase HEK293T cells. 330,000 compounds, 1.3% hits. HEK293T ELG1-luciferase reporter, luminescence, 16 h. Potency, µM (highest dose often 46 µM), inactives show at the top dose activity change, positive = activation, usual class: activators. AID 504466; further: % of control where 0% means no effect; nearly all actives have a fitted effect of over 60% in size
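ELG1-luciferase HEK293T cells, 2,000/well; compound pinned in; 16 hr, 37 °C, 5% CO2; ONE-Glo, 30 min RT; luminescence on CCD imager.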
SMN2 splice up: increases expression of the SMN2 splice variant; HEK293 SMN2-luciferase splicing reporter, luminescence, 30-36 h; Potency, µM (series often up to 46.1 µM), for inactives: at the highest dose activity change, positive = activation, most hits filed as activators; 210,000 compounds, 2.8% hits; further: % of control where 0% means no effect; nearly all actives have a fitted effect of over 55% in size
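HEK293 cells carry an SMN2 […]–luciferase reporter in which exon 7 inclusion puts luciferase in frame. Cells were plated 10-12 h before compound addition, then incubated 30-36 h at 37C. ONE-Glo luminescence was read; sodium butyrate at 4.5 mM final served as control.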
FLuc counter: inhibits or activates purified firefly luciferase, miR-21 counter-screen; Potency, µM (highest dose often 57.5 µM), without a hit: at the top dose activity change, negative = inhibition, hits mostly inhibitors; 360,000 compounds, 6.9% hits; purified FLuc, Km substrates, luminescence inhibition; P08659;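 further: plate controls were vehicle for no effect and reference inhibitor for full effect; nearly all actives have a fitted effect of over 55% in size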
Target sequence (P08659 whole entry, looked up): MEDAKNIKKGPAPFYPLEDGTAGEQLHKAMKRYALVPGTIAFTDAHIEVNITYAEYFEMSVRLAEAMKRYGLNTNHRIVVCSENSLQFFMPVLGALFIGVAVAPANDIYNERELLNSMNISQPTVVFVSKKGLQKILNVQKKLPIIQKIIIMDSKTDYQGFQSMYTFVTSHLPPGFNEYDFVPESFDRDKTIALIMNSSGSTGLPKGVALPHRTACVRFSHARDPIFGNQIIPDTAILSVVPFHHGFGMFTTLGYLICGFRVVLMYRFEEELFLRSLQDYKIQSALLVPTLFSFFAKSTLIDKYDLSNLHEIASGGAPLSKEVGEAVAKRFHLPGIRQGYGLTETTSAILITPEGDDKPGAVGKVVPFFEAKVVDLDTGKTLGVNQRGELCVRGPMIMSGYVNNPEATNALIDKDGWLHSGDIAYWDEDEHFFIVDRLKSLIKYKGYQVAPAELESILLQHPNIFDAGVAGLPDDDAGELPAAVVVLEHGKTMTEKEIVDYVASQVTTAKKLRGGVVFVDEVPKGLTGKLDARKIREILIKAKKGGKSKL
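Purified P. pyralis luciferase, 10 nM final, with Km-level 10 uM D-luciferin and 10 uM ATP in 50 mM Tris acetate pH 7.5, 10 mM Mg acetate, 0.01% Tween-20, 0.05% BSA; 6-point qHTS titration about 60 µM downward; luminescence read.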
NPC1 prom act: activators of NPC1 promoter; Huh7 NPC1 promoter luciferase reporter, 24 h; Potency, µM (titrated, usually from 9.22 µM), inactives show top-dose activation, actives largely listed as activators; 320,000 compounds, 2.4% hits; AID 485313; further: % of control where 0% means no effect; nearly all actives have a fitted effect of over 60% in size
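Stably transfected Huh7 (NPC1 promoter→luciferase), 1500 cells/well in Opti-MEM + 10% FBS, 2 h settle, then compound 24 h at 37 °C. Luminescence after 10 min with Amplite reagent.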
ELG1 DNA repair: blocks ELG1-dependent DNA repair in HEK293T cells; HEK293T ELG1-luciferase reporter, luminescence, 16 h; DNA damage induced by 5-fluorouridine; Potency, µM (titrated, usually from 46.1 µM), for the others: top-dose activity change, negative = inhibition, usual class: inhibitors; 330,000 compounds, 2.3% hits; further: on the % scale 0 is the no-effect control and ±100 the full control effect; nearly all actives have a fitted effect of over 55% in size
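Cells (2,000 per well) received 5-fluorouridine plus test compound or DMSO and were incubated 16 hr at 37 °C, 5% CO2. Luciferase activity was read by luminescence 30 min after ONE-Glo addition; signal suppression marked inhibition of damage-induced ELG1 function.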
* marks the source's active call; other numbers are inactive results; ? = inconclusive; / = no result shown; [ ] = remark or other dose. Most compounds without a hit are left out; they make up all but 9.2% or so of the library. The call rests on the fitted dose curve; in most records, active means well fitted curve in the direction sought with a large enough effect; inconclusive means small, poorly fitted or top-dose-only effect, or another doubt; inactive means no such curve, though single readings can be large; an effect the other way counts as inactive or inconclusive. Potency means the concentration at half of the fitted maximal effect.

SMILES	Rab9 prom act	ELG1 genotox	SMN2 splice up	FLuc counter	NPC1 prom act	ELG1 DNA repair
Cn1cccc1C(=O)N1CCC2(CCCN(Cc3ccccc3)C2)CC1	/	/	-2%	/	/	/
CC(C)CCNC(=O)c1ccc(Cn2c(=O)c3cccn3c3cccnc32)cc1	/	/	/	-4%	/	/
O=C(/C=C/c1ccco1)Nc1nnc(-c2ccco2)s1	20%	5%	/	0%	0%	?
O=C(COC(=O)c1cccnc1)c1ccc(Cl)c(Cl)c1	0%	1%	-2%	17µM*	-3%	9%
COc1ccc2c(N)c(C(=O)NN)[nH]c2c1	-3%	-6%	/	17µM*	-2%	-11%
CC(=O)Nc1ccc(N=Cc2ccc(OCc3ccccc3)cc2)cc1	0%	?	?	24µM*	-3%	?
Cc1ccccc1Nc1c(-c2ccc(N3CCOCC3)cc2)nc2ncccn12	-1%	-6%	-11%	11µM*	14%	-8%
CCc1noc(C)c1C(=O)Nc1cc(S(=O)(=O)N(CC)CC)ccc1N1CCOCC1	0%	0%	/	-1%	-2%	?
CCOC(=O)C1CCCN(C(=O)c2cc3c(=O)n(C)c4ccccc4c3s2)C1 (stereo unspecified)	/	/	-6%	-13%	/	/
O=C(c1cccs1)c1ccc(-c2cccs2)s1	0.5µM*	?	?	0.3µM*	?	?
Cc1ccc(NC(=O)Nc2ncccc2C)cc1	2µM*	28%	10µM*	7.6µM*	2.8µM*	?
CC(OC(=O)c1ccc(O)cc1)C(=O)Nc1cc(C(F)(F)F)ccc1Cl (stereo unspecified)	-1%	-9%	/	2%	-4%	?
Fc1ccc(-c2nc3c(Cl)cc(C(F)(F)F)cn3c2Cl)cc1	0%	16µM*	18µM*	?	-1%	?
CC(C)n1cnc2cc(NCc3ccco3)ccc21	?	21%	?	17µM*	?	?
CCCCc1ccc(NC(=O)Nc2cccnc2)cc1	?	?	/	6µM*	?	?
CCCNC(=O)c1ccccc1NC(=O)c1cccc(-n2cnnn2)c1	-2%	-3%	/	3%	-3%	?
CC(C)NC(=O)N(C)C[C@H]1Oc2c(NC(=O)Nc3ccc4c(c3)OCO4)cccc2C(=O)N([C@H](C)CO)C[C@@H]1C	/	-3%	/	/	/	?
O=C(O)c1cc2nc(-c3cccs3)cc(C(F)(F)F)n2n1	3%	-4%	7%	-12%	0%	-1%
O=[N+]([O-])c1ccc2c(c1)c(S(=O)(=O)O)cc1nonc12	/	/	-2%[9.22 µM]	/	/	/
O=C(c1cc(-c2cccnc2)nc2ccccc12)N1CCCc2ccccc21	1%	-5%	-7%	-19%	-4%	21µM*
CC(C)OC(=O)CC(=O)CSc1nc2c(cc1C#N)CCCC2	/	/	2%	13µM*	/	/
O=C(Nc1ccc(NC(=O)c2cccs2)cc1)c1ccc2c(c1)OCO2	-9%	?	/	2%	-9%	?
O=C(CN1CCN(c2ccccn2)CC1)Nc1ccc2ccccc2c1	21%	?	-22%	17µM*	11%	?
O=C1/C(=C/c2ccc(O)c(O)c2)SC(=S)N1Nc1ccccc1	-7%	-8%	/	19µM*	-21%	-5%
CC(=O)N1CCCC1(C(=O)O)c1ccccc1 (stereo unspecified)	-7%	1%	/	5%	-5%	7%
SMILES	Rab9 prom act	ELG1 genotox	SMN2 splice up	FLuc counter	NPC1 prom act	ELG1 DNA repair
Cc1occc1C(=O)Nc1cccc(Cl)c1Cl	23%	?	/	-20%	12%	?
CC1Oc2ccccc2C=C1/C=N\NC(=O)c1cccnc1 (stereo unspecified)	15%	?	/	17µM*	18%	?
O=S(Cc1ccc(Br)cc1)Cc1nnc(SCc2c(F)cccc2Cl)n1-c1ccccc1 (stereo unspecified)	-21%	-7%	-69%	0%	-9%	23µM*
COc1ccc(OC)c(-c2csc(NC(=O)c3ccc4c(c3)OCO4)n2)c1	4%	-3%	?	4.8µM*	17%	-15%
O=C(Nc1ccc(NC(=O)C2CCCCC2)nc1)c1ccccn1	3.5µM*	?	22µM*	17µM*	?	?
COc1ccc(C(=O)Nc2nc3ccccc3[nH]2)cc1OC	2.8µM*	?	11µM*	15µM*	2.8µM*	?
O=S(=O)(Nc1nc2ccccc2nc1NCC1CCCO1)c1cccc(Cl)c1 (stereo unspecified)	0%	-4%	/	0%	-1%	?
Cc1ccc(N2C(S)=C(C#N)C(=O)NC23CCCCC3)cc1	-5%	1%	19%	17µM*	-2%	?
CCOc1ccc2oc(C(=O)Nc3cc(C)ccn3)c(C)c2c1	0.5µM*	?	/	0.34µM*	0.63µM*	?
Cc1cccc(OCC(=O)Nc2ccc(N3CCN(C(=O)c4ccccc4)CC3)cc2)c1	-5%	-9%	-34%	1%	1%	18µM*
O=C(O)c1nn(-c2ccccc2)nc1-c1nn(-c2ccccc2)nc1C(=O)O	0%	-1%	0%	21µM*	-2%	10%
O=C(NCc1ccccc1)NC(O)C(Cl)(Cl)Cl (stereo unspecified)	4%	5%	/	1%	-5%	17%
Cc1cc(Cl)ccc1Nc1ncccc1C(N)=O	?	?	8.9µM*	15µM*	26%	?
Cc1ccnc(N2C(=O)c3ccccc3C2O)c1 (stereo unspecified)	?	1.8µM*	11µM*	6µM*	1µM*	?
